Reference: PubChem BioAssay
Active and inactive are the calls of the source.

assay: plasmodial surface anion channel blockers, osmotic lysis – cell-based, P. falciparum Indochina, OD700, 2 h, primary screen (AID 1155);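 also: lysis reports solute entry through the parasite surface anion channel PSAC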; conditions: P. falciparum Indochina infected erythrocytes, higher = more signal, called active from +8 up or from −8 down

SMILES	z-score
CCOC(=O)C1=CCC(c2ccccc2)N(S(=O)(=O)CC[Si](C)(C)C)C1 (stereo not given)	0.767 (inactive)
O=C1OCCC/C=C\[C@H]2OC34C=CCN(CCN5CCOCC5)C(=O)[C@H]3N(CCCO)C(=O)[C@@H]4C12 (stereo not given in full)	0.351 (inactive)
COc1cc2c(cc1O)C=[N+](Cc1cccc(OC(F)(F)F)c1)CC2	-1.25 (inactive)
COc1ccc(C(=O)Nc2cccc(CN3C(=O)[C@]4(O[C@H](CCO)[C@@H]([Si](C)(C)c5ccc(OC)cc5)[C@@H]4C)c4ccccc43)c2)cc1	1.45 (inactive)
CCCCCN1CC=CC23O[C@@H]4/C=C\CCCOC(=O)C4[C@H]2C(=O)N(C(CO)C(C)C)[C@@H]3C1=O (stereo not given in full)	0.264 (inactive)
O=C1O[C@H](c2ccccc2)[C@H](c2ccccc2)N2[C@H]1[C@@H](C(=O)NC[C@H](O)c1ccccc1)[C@]1(C(=O)Nc3ccccc31)[C@H]2c1ccc(OCCO)cc1	1.36 (inactive)
CCOC(=O)[C@H]1CC=C2CC1C(=O)N1CCC[C@@H]1[C@@H]2O[Si](C)(C)C(C)(C)C (stereo not given in full)	0.493 (inactive)
CCN(CC)c1ccc(N2CC=CC34O[C@@H]5/C=C\CCCOC(=O)C5[C@H]3C(=O)N(CCO)[C@@H]4C2=O)cc1 (stereo not given in full)	0.175 (inactive)
COCCOC(=O)N1C(=O)[C@@]2(c3cc(C#CC4=CCCCC4)ccc31)[C@H](C(=O)Nc1nc3ccccc3s1)[C@H]1C(=O)O[C@H](c3ccccc3)[C@H](c3ccccc3)N1[C@@H]2c1ccc(OCCO)cc1	1.23 (inactive)
CN1C(=O)C2C=CC(C(O)c3ccc(I)cc3)N(N3CCCCC3)C2C1=O (stereo not given)	0.399 (inactive)
CC1CC/C=C\[C@H]2OC34C=CCN(c5ccc(Cl)cc5)C(=O)[C@H]3N(CCO)C(=O)[C@]4(C)C2C(=O)O1 (stereo not given in full)	0.402 (inactive)
COCCOC(=O)N1C(=O)[C@@]2(c3cc(C#Cc4ccc(OC)cc4)ccc31)[C@H](c1ccc(O)cc1)N1[C@H](c3ccccc3)[C@H](c3ccccc3)OC(=O)[C@H]1[C@@H]2C(=O)NC[C@H](O)c1ccccc1	0.973 (inactive)
COc1ccc([Si](C)(C)[C@H]2[C@H](CCn3cc([C@H](O)c4ccccc4)nn3)O[C@@]3(C(=O)N(Cc4cccc(N5CCOC5=O)c4)c4ccccc43)[C@@H]2C)cc1	9.3 (active)
CN1C(=O)C2C=CC(C(O)C3=C[C@H]4C[C@@H](C3)C4(C)C)N(Nc3ccccc3)C2C1=O (stereo not given in full)	0.69 (inactive)
CC(=O)NCCCC[C@@H]1NC(=O)[C@@H]2C[C@H](C(=O)NCCCCN(C)C)[C@H](c3cccc(OCCO)c3)N2C1=O	0.0655 (inactive)
COc1ccc(CCNC(=O)[C@@]2(C)c3ccccc3C(=O)N(Cc3cc(F)cc(C(F)(F)F)c3)[C@H]2c2ccc(CO)cc2)cc1	0.906 (inactive)
C=CCOC(=O)[C@H]1[C@@H]2C(=O)O[C@@H](c3ccccc3)[C@@H](c3ccccc3)N2[C@@H](c2ccc(OCCOC(=O)[C@@H]3C[C@@H]4C(=O)N[C@@H](CCCC[N+](C)(C)C)C(=O)N4[C@@H]3c3ccc(O)cc3)cc2)[C@]12C(=O)Nc1ccccc12	-0.689 (inactive)
O=C1OCCC/C=C\[C@H]2OC34C=CCN(Cc5ccccc5)C(=O)[C@H]3N(CCCCCCO)C(=O)[C@@H]4C12 (stereo not given in full)	0.141 (inactive)
C=C(CCCC)C(=O)CC[C@H](OC(C)=O)c1cccc(OCCO)c1	-1.77 (inactive)
CC(C)N1C(=O)[C@@]2(Cc3ccccc31)c1ccccc1C(=O)N(C1CCCCC1)[C@H]2c1ccc(CO)cc1	0.195 (inactive)
COCCOC(=O)N1C(=O)[C@@]2(c3cc(C#CC4(O)CCCCCC4)ccc31)[C@H](c1ccc(O)cc1)N1[C@H](c3ccccc3)[C@H](c3ccccc3)OC(=O)[C@H]1[C@@H]2C(=O)Nc1nc2ccccc2s1	1.05 (inactive)
O=C1O[C@@H](c2ccccc2)[C@@H](c2ccccc2)N2[C@@H](c3ccccc3OCCO)[C@]3(C(=O)Nc4ccc(C#CC5=CCCCC5)cc43)[C@@H](C(=O)Nc3nc4ccccc4s3)[C@H]12	1.9 (inactive)
C=CCOC(=O)[C@@H]1[C@H]2C(=O)O[C@H](c3ccccc3)[C@H](c3ccccc3)N2[C@H](c2ccc(OCCOC(=O)[C@@H]3C[C@@H]4C(=O)N5CCC[C@H]5C(=O)N4[C@@H]3c3ccc(O)cc3)cc2)[C@@]12C(=O)Nc1ccc(I)cc12	0.727 (inactive)
C=CCNC(=O)[C@H]1[C@@H]2C(=O)O[C@@H](c3ccccc3)[C@@H](c3ccccc3)N2[C@@H](c2ccc(OCCO)cc2)[C@]12C(=O)N(C(=O)OCCOC)c1ccccc12	0.926 (inactive)
COc1ccc(C(=O)O[C@H]2CC[C@]3(C)C4=C(CCC3C2(C)C)[C@]2(C)CC[C@H]([C@H](C)CCCC(C)C)[C@@]2(C)CC4)cc1 (stereo not given in full)	-0.787 (inactive)
